# Laboratory results reported in the supplement of paper PMC8728848.
# This is one part of a sample in which the strongest signals are shown more often than they occur.
# Assays:
# Experiment in all cases: glycan array binding signal (z-score within array); higher = stronger binding
# Settings in all cases: glycan notation: IUPAC condensed, linker removed
# [1] = target: Fuc(a1-2)Gal6S(b1-3)GlcNAc
# Procedure, shortened: (§1)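 The binding signal is a Z-score computed within each array and averaged over linkers. Arrays of the same protein sequence at different concentrations or buffers were also averaged together. Data originate from 3228 arrays in the Consortium for Functional Glycomics database, kept only where the protein sequence was available.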
# [2] = target: Fuc(a1-2)[Gal(a1-3)]Gal(b1-3)GlcNAc(b1-2)Man(a1-3)[Fuc(a1-2)[Gal(a1-3)]Gal(b1-3)GlcNAc(b1-2)Man(a1-6)]Man(b1-4)GlcNAc(b1-4)[Fuc(a1-6)]GlcNAc
# Procedure, shortened: as §1
# [3] = target: Fuc(a1-2)[Gal(a1-3)]Gal(b1-3)GlcNAc(b1-3)GalNAc
# Procedure, shortened: as §1
# [4] = target: Fuc(a1-2)[Gal(a1-3)]Gal(b1-4)GlcNAc(b1-2)Man(a1-3)[Fuc(a1-2)[Gal(a1-3)]Gal(b1-4)GlcNAc(b1-2)Man(a1-6)]Man(b1-4)GlcNAc(b1-4)GlcNAc
# Procedure, shortened: as §1
# [5] = target: Fuc(a1-2)[Gal(a1-3)]Gal(b1-4)GlcNAc(b1-2)Man(a1-3)[Fuc(a1-2)[Gal(a1-3)]Gal(b1-4)GlcNAc(b1-2)Man(a1-6)]Man(b1-4)GlcNAc(b1-4)[Fuc(a1-6)]GlcNAc
# Procedure, shortened: as §1
# [6] = target: Fuc(a1-2)[Gal(a1-3)]Gal(b1-4)[Fuc(a1-3)]GlcNAc(b1-3)GalNAc
# Procedure, shortened: as §1
# [7] = target: Fuc(a1-2)[GalNAc(a1-3)]Gal(b1-3)GlcNAc(b1-2)Man(a1-3)[Fuc(a1-2)[GalNAc(a1-3)]Gal(b1-3)GlcNAc(b1-2)Man(a1-6)]Man(b1-4)GlcNAc(b1-4)GlcNAc
# Procedure, shortened: as §1
# [8] = target: Fuc(a1-3)GlcNAc
# Procedure, shortened: as §1
# [9] = target: Fuc(a1-3)[Gal3S(b1-4)]GlcNAc
# Procedure, shortened: as §1
# [10] = target: Gal(a1-3)Gal(b1-3)GlcNAc(b1-6)GalNAc
# Procedure, shortened: as §1
# [11] = target: Gal(a1-4)Gal(b1-4)GlcNAc(b1-2)Man(a1-3)[Gal(a1-4)Gal(b1-4)GlcNAc(b1-2)Man(a1-6)]Man(b1-4)GlcNAc(b1-4)GlcNAc
# Procedure, shortened: as §1
# [12] = target: Gal(b1-3)GalNAc(b1-3)Gal
# Procedure, shortened: as §1
# [13] = target: Gal(b1-3)GlcNAc(b1-3)Gal(b1-4)GlcNAc(b1-2)Man(a1-3)[Gal(b1-3)GlcNAc(b1-3)Gal(b1-4)GlcNAc(b1-2)Man(a1-6)]Man(b1-4)GlcNAc(b1-4)GlcNAc
# Procedure, shortened: as §1
# [14] = target: Gal(b1-4)GlcNAc(a1-6)Gal(b1-4)GlcNAc
# Procedure, shortened: as §1
# [15] = target: Gal(b1-4)GlcNAc(b1-2)Man(a1-3)[Gal(b1-4)GlcNAc(b1-2)][GlcNAc(b1-4)]Man(b1-4)GlcNAc(b1-4)GlcNAc
# Procedure, shortened: as §1
# [16] = target: Gal(b1-4)GlcNAc(b1-2)Man(a1-3)[Man(a1-6)]Man(b1-4)GlcNAc(b1-4)GlcNAc
# Procedure, shortened: as §1
# [17] = target: Gal(b1-4)GlcNAc(b1-2)[Gal(b1-4)GlcNAc(b1-6)]Man(a1-6)[GlcNAc(b1-4)][Gal(b1-4)GlcNAc(b1-2)Man(a1-3)]Man(b1-4)GlcNAc(b1-4)GlcNAc
# Procedure, shortened: as §1
# [18] = target: Gal(b1-4)GlcNAc(b1-3)Gal(b1-4)GlcNAc(b1-2)Man(a1-3)[Gal(b1-4)GlcNAc(b1-3)Gal(b1-4)GlcNAc(b1-2)Man(a1-6)]Man(b1-4)GlcNAc(b1-4)[Fuc(a1-6)]GlcNAc
# Procedure, shortened: as §1
# [19] = target: Gal(b1-4)GlcNAc(b1-3)Gal(b1-4)GlcNAc(b1-3)Gal(b1-4)GlcNAc(b1-2)[Gal(b1-4)GlcNAc(b1-3)Gal(b1-4)GlcNAc(b1-3)Gal(b1-4)GlcNAc(b1-6)]Man(a1-6)[Gal(b1-4)GlcNAc(b1-3)Gal(b1-4)GlcNAc(b1-3)Gal(b1-4)GlcNAc(b1-2)Man(a1-3)]Man(b1-4)GlcNAc(b1-4)[Fuc(a1-6)]GlcNAc
# Procedure, shortened: as §1
# [20] = target: Gal(b1-4)GlcNAc(b1-3)Gal(b1-4)GlcNAc(b1-3)Gal(b1-4)GlcNAc(b1-3)Gal(b1-4)GlcNAc(b1-2)Man(a1-3)[Gal(b1-4)GlcNAc(b1-3)Gal(b1-4)GlcNAc(b1-3)Gal(b1-4)GlcNAc(b1-3)Gal(b1-4)GlcNAc(b1-2)Man(a1-6)]Man(b1-4)GlcNAc(b1-4)[Fuc(a1-6)]GlcNAc
# Procedure, shortened: as §1
# [21] = target: Gal3S(b1-3)[Fuc(a1-4)]GlcNAc
# Procedure, shortened: as §1
# [22] = target: Gal6S(b1-3)GlcNAc6S
# Procedure, shortened: as §1
# [23] = target: GlcNAc(b1-2)Man(a1-3)[GlcNAc(b1-2)Man(a1-6)]Man(b1-4)GlcNAc(b1-4)GlcNAc
# Procedure, shortened: as §1
# [24] = target: GlcNAc(b1-2)[GlcNAc(b1-4)]Man(a1-3)[GlcNAc(b1-4)][GlcNAc(b1-2)[GlcNAc(b1-6)]Man(a1-6)]Man(b1-4)GlcNAc(b1-4)GlcNAc
# Procedure, shortened: as §1
# [25] = target: GlcNAc(b1-3)Gal
# Procedure, shortened: as §1
# [26] = target: GlcNAc(b1-3)Gal(b1-4)GlcNAc(b1-2)Man(a1-3)[GlcNAc(b1-3)Gal(b1-4)GlcNAc(b1-2)Man(a1-6)]Man(b1-4)GlcNAc(b1-4)GlcNAc
# Procedure, shortened: as §1
# [27] = target: GlcNAc(b1-3)Gal(b1-4)GlcNAc(b1-2)Man(a1-3)[GlcNAc(b1-3)Gal(b1-4)GlcNAc(b1-2)Man(a1-6)]Man(b1-4)GlcNAc(b1-4)[Fuc(a1-6)]GlcNAc
# Procedure, shortened: as §1
# [28] = target: GlcNAc(b1-3)Gal(b1-4)GlcNAc(b1-3)Gal(b1-4)GlcNAc(b1-2)Man(a1-3)[GlcNAc(b1-3)Gal(b1-4)GlcNAc(b1-3)Gal(b1-4)GlcNAc(b1-2)Man(a1-6)]Man(b1-4)GlcNAc(b1-4)GlcNAc
# Procedure, shortened: as §1
binder,measurement,setting,value
PpFlo2 (Pichia pastoris) (protein) MGSSHHHHHHSSGLVPRGSHMDDSGNGDNSDTAYGCDITTNAVDGFDATIYQYNANDLRLIRDPTFMSTGYLGRNVLNKISGVTVPGFNIWNPSSRTATVYGVKNVNYYNMVLELKGYFKADVSGDYKLTLSHIDDSSMLFFGKETAFKCCDAGSIPLNEAPTDYSLFTIKPSNQVNSEVISATQYLEAGKYYPVRIVFVNALERARFDFKLTIPSGAVLDDFQNYIYQFGDLDENSCHE,glycan array binding signal (z-score),[1],-0.272
same,glycan array binding signal (z-score),[2],-0.293
same,glycan array binding signal (z-score),[3],-0.288
same,glycan array binding signal (z-score),[4],-0.209
same,glycan array binding signal (z-score),[5],-0.288
same,glycan array binding signal (z-score),[6],-0.297
same,glycan array binding signal (z-score),[7],-0.287
same,glycan array binding signal (z-score),[8],-0.292
same,glycan array binding signal (z-score),[9],-0.313
same,glycan array binding signal (z-score),[10],-0.271
same,glycan array binding signal (z-score),[11],-0.23
same,glycan array binding signal (z-score),[12],-0.272
same,glycan array binding signal (z-score),[13],-0.174
same,glycan array binding signal (z-score),[14],-0.273
same,glycan array binding signal (z-score),[15],-0.344
same,glycan array binding signal (z-score),[16],-0.273
same,glycan array binding signal (z-score),[17],-0.297
same,glycan array binding signal (z-score),[18],-0.25
same,glycan array binding signal (z-score),[19],-0.261
same,glycan array binding signal (z-score),[20],-0.243
same,glycan array binding signal (z-score),[21],-0.286
same,glycan array binding signal (z-score),[22],-0.286
same,glycan array binding signal (z-score),[23],3.88
same,glycan array binding signal (z-score),[24],0.675
same,glycan array binding signal (z-score),[25],1.09
same,glycan array binding signal (z-score),[26],4.64
same,glycan array binding signal (z-score),[27],4.49
same,glycan array binding signal (z-score),[28],3.9
